Structures are written as SMILES. Values without a mark were called inactive. Inconclusive results are not listed. The source made the active and inactive calls. Unless noted, the call rests on the fitted dose curve; in most records, active means well fitted curve in the direction sought with a large enough effect in the repeat runs; inconclusive means weak or mixed curves; inactive means no such curve, though single readings can be large; an effect the other way counts as inactive or inconclusive.

A short description of assay [1]: qHTS assay to identify small molecule agonists of the constitutive androstane receptor (CAR) signaling pathway - cell viability counter screen (AID 1224836). Further: nearly all actives have a fitted effect of over 45% in size. Further: potency means the concentration at half of the fitted maximal effect. The gist of the method: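 Using CellTiter-Fluor, viability of HepG2 cells harbouring hCAR and CYP2B6-2.2kb was measured following 23 h incubation with a 15-concentration compound series plus PK11195 (0.75 uM final).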
Background: Quantitative high-throughput screening tests each substance at several concentrations.

Assay [2] can be described thus: qHTS assay to identify small molecule antagonists of the constitutive androstane receptor (CAR) signaling pathway - cell viability counter screen (AID 1224837). Further: nearly all actives have a fitted effect of over 45% in size. Further: potency means the concentration at half of the fitted maximal effect. The gist of the method:
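Multiplexed cytotoxicity read-out for the CAR antagonist screen: double-stable HepG2-CYP2B6-hCAR cells co-treated with 50 nM CITCO (final) and compound over 15 concentrations, incubated 23 hr, then assessed by CellTiter-Fluor fluorescence.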

For assay [3], the target named is Nuclear receptor subfamily 1 group I member 3 (Homo sapiens) (UniProt Q14994). Kind of assay: qHTS assay to identify small molecule antagonists of the constitutive androstane receptor (CAR) signaling pathway (AID 1224838). Further: nearly all actives have a fitted effect of over 40% in size. Further: potency means the concentration at half of the fitted maximal effect. A digest of the protocol:
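Compounds were titrated across 15 concentrations onto HepG2 cells double-stably expressing hCAR and a CYP2B6-2.2kb reporter, together with 50 nM CITCO (final). After 24 h at 37 C, luciferase activity was measured by luminescence.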

For assay [4] the target is unchanged. The assay can be described thus: qHTS assay to identify small molecule agonists of the constitutive androstane receptor (CAR) signaling pathway (AID 1224839).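 Further: HepG2 cells stably carrying human CAR and a CYP2B6 luciferase reporter; on the % scale 0 is the no-effect control and ±100 the full control effect; nearly all actives have a fitted effect of over 15% in size.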 A digest of the protocol:
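Double-stable HepG2 cells (hCAR, CYP2B6-2.2kb) seeded 4 h before compound addition. Exposure 24 h with 0.75 uM PK11195 final. Luciferase detected by ONE-Glo.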

Assay [5] is described as follows: qHTS assay to identify small molecule antagonists of the estrogen related receptor signaling pathway with the pleiotropic PPARgamma coactivator (PGC) from Tox21 10K library - cell viability counter screen (AID 1224840; active means well fitted cell-killing curve with a large enough effect in the repeat runs, not every such curve was filed as active; further: nearly all actives have a fitted effect of over 40% in size; further: potency means the concentration at half of the fitted maximal effect). A digest of the protocol:
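Step one, plate 2,000 PGC/ERR cells per well; step two, incubate 6 h at 37 C/5% CO2; step three, pin-transfer compounds; step four, incubate 17.5 h; step five, add CellTiter-Fluor and read fluorescence after 30 min.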

Assay [6] concerns the target Thyrotropin receptor (Homo sapiens) (UniProt P16473). The assay can be described thus: qHTS assay to identify small molecule agonists of the thyroid stimulating hormone receptor (TSHR) signaling pathway (AID 1224843; calls by dose curve; further: nearly all actives have a fitted effect of over 45% in size; further: potency means the concentration at half of the fitted maximal effect; on activation: on the % scale 0 is the no-effect control and ±100 the full control effect). A digest of the protocol:
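HEK293 cells stably bearing the thyrotropin receptor were plated at 800 cells/well and challenged with compound (30 min, RT). Accumulated cAMP was quantified via cAMP-d2 competing for cryptate-tagged antibody.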

A short description of assay [7]: qHTS RealTime-Glo MT Cell Viability Assay in HepG2 cells - 24 hour (AID 1224867). Further: nearly all actives have a fitted effect of over 50% in size. Further: potency means the concentration at half of the fitted maximal effect. The gist of the method: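 Luminescence read-out: viable HepG2 cells reduce a prosubstrate to a NanoLuc substrate, giving a signal proportional to live cell number. Reads taken at 0, 8, 16, 24, 32 and 40 h of compound exposure at 37 C.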
Assay [8] is described as follows: A CellTox Green Cytotoxicity Assay to monitor cytotoxicity in HEK293 cells - 0 hour (AID 1224869). Further: on the % scale 0 is the no-effect control and ±100 the full control effect; nearly all actives have a fitted effect of over 50% in size. A digest of the protocol: (§1)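 Cytotoxicity was tracked continuously in HEK293 cells by a DNA-binding dye excluded from viable cells. Compounds were transferred in DMSO 5 h after seeding; fluorescence was recorded at intervals up to 40 h.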
A short description of assay [9]: qHTS RealTime-Glo MT Cell Viability Assay in HepG2 cells - 40 hour (AID 1224870). Further: nearly all actives have a fitted effect of over 50% in size. Further: potency means the concentration at half of the fitted maximal effect. The gist of the method:
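Real-time viability: cells seeded at 600 per well together with NanoLuc and cell-permeant prosubstrate, compounds added after 5 h incubation. Luminescence tracked at 0, 8, 16, 24, 32 and 40 h of exposure.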

The nature of assay [10]: A CellTox Green Cytotoxicity Assay to monitor cytotoxicity in HEK293 cells - 40 hour (AID 1224871). Further: nearly all actives have a fitted effect of over 45% in size. Further: potency means the concentration at half of the fitted maximal effect. A digest of the protocol:
as §1

The nature of assay [11]: qHTS assay to identify small molecule agonists of the estrogen related receptor signaling pathway with the pleiotropic PPARgamma coactivator (PGC) from Tox21 10K library (AID 1224842). Further: on the % scale 0 is the no-effect control and ±100 the full control effect; nearly all actives have a fitted effect of over 15% in size. A digest of the protocol:
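Luminescence from One-Glo (30 min, room temperature) measured after PGC/ERR cells had 18 h at 37 C with pinned compound (23 nL in DMSO). Cells had been seeded at 2,000 per well and pre-incubated 6 h.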

The nature of assay [12]: qHTS assay to identify small molecule agonists of the hypoxia (HIF-1) signaling pathway - cell viability counter screen (AID 1224844; calls by dose curve; further: nearly all actives have a fitted effect of over 50% in size; further: potency means the concentration at half of the fitted maximal effect). A digest of the protocol:
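Tox21 10K compounds were added to HRE-bla ME-180 cells (0.5% dialyzed FBS) and incubated 17 hrs at 37C; ATP-based CellTiter-Glo luminescence then reported cell viability in the same wells.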

Assay [13] can be described thus: qHTS assay to identify small molecule agonists of H2AX - cell viability counter screen (AID 1224847; calls by dose curve; further: nearly all actives have a fitted effect of over 30% in size; further: potency means the concentration at half of the fitted maximal effect). A digest of the protocol:
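Quantitative HTS viability measurement: CHO-K1 wild-type cells in serum (10% FBS) medium, short 3 hr drug exposure at 37C with 0.76% DMSO, CellTiter-Glo luminescent detection.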

Assay [14] is described as follows: qHTS assay to identify small molecule antagonists of the estrogen related receptor (ERR) signaling pathway from Tox21 library (AID 1224848). A digest of the protocol:
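Reading was by luminescence 30 min after ONE-Glo addition. Before that, ERR cells at 2,000 per well had rested 6 h at 37 C/5% CO2 and then received pin-tooled compounds in DMSO for 18 h at 37 C.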

A short description of assay [15]: qHTS assay to identify small molecule agonists of the estrogen related receptor (ERR) signaling pathway from Tox21 library (AID 1224849; calls by dose curve; further: on the % scale 0 is the no-effect control and ±100 the full control effect; nearly all actives have a fitted effect of over 15% in size). The note with it: ERR reporter cell line, ONE-Glo luciferase, 18 h; at 92.4 µM (top of the series) unless noted. The gist of the method: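 Agonist signal is luciferase luminescence from an ERR reporter cell line treated 18 h at 37 C with DMSO-dissolved compounds, read 30 min after ONE-Glo addition at room temperature.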

Assay [16] is described as follows: qHTS RealTime-Glo MT Cell Viability Assay in HEK293 cells - 16 hour (AID 1224872). Further: nearly all actives have a fitted effect of over 50% in size. Further: potency means the concentration at half of the fitted maximal effect. The gist of the method:
(§2)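 Nonlytic real-time viability readout: viable cells convert prosubstrate to NanoLuc substrate, giving luminescence proportional to live cell number. HEK293, 600 cells/well, compound added after 5 h, continuous culture at 37 C.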

A short description of assay [17]: qHTS assay to identify small molecule agonists of H2AX (AID 1224845; active means well fitted activation curve with a large enough effect in the signal ratio in the repeat runs, not every such curve was filed as active; the % refers to the signal ratio; further: on the % scale 0 is the no-effect control and ±100 the full control effect). The gist of the method: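 Phospho-H2AX Ser139 measured by HTRF (ex 320 nm; em 665 and 620 nm) after 24 hr antibody incubation. Compounds, 15 concentrations, 0.76% DMSO, were applied to CHO-K1 cells for 3hr at 37C before lysis.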
The nature of assay [18]: qHTS assay to identify small molecule agonists of the hypoxia (HIF-1) signaling pathway (AID 1224846; active means well fitted activation curve with a large enough effect in the signal ratio in the repeat runs, not every such curve was filed as active; the % refers to the signal ratio; further: on the % scale 0 is the no-effect control and ±100 the full control effect). The gist of the method:
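Steps: seed ME-180 HRE-bla cells (2,000/well, 0.5% dialyzed FBS); incubate 5 hrs at 37C; pin-transfer compounds or DMSO; incubate 17 hrs; add LiveBLAzer B/G substrate CCF4-AM; measure reporter activation by FRET.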

Assay [19] can be described thus: qHTS RealTime-Glo MT Cell Viability Assay in HEK293 cells - 32 hour (AID 1224868). Further: nearly all actives have a fitted effect of over 50% in size. Further: potency means the concentration at half of the fitted maximal effect. A digest of the protocol: as §2
Assay [20] is described as follows: qHTS assay to identify small molecule antagonists of the estrogen related receptor signaling pathway with the pleiotropic PPARgamma coactivator (PGC) from Tox21 10K library (AID 1224841; call rule not given here). The gist of the method:
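Antagonism in this quantitative HTS is taken from loss of luciferase signal in PGC/ERR cells. Cells (2,000/well) are treated with compounds in DMSO after a 6 h settling period and read by One-Glo luminescence after 18 h.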

Sequence of Nuclear receptor subfamily 1 group I member 3 (Homo sapiens) (Q14994 whole entry, looked up): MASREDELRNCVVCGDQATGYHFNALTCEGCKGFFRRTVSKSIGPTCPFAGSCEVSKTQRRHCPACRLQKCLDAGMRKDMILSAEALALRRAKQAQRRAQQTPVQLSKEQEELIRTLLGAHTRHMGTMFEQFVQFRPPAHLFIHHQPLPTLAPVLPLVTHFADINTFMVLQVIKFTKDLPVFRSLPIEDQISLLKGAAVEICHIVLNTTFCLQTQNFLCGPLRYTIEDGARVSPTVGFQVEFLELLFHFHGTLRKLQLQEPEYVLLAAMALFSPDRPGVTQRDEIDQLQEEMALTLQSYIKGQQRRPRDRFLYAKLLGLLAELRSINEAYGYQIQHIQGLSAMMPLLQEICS
Sequence of Thyrotropin receptor (Homo sapiens) (P16473 whole entry, looked up): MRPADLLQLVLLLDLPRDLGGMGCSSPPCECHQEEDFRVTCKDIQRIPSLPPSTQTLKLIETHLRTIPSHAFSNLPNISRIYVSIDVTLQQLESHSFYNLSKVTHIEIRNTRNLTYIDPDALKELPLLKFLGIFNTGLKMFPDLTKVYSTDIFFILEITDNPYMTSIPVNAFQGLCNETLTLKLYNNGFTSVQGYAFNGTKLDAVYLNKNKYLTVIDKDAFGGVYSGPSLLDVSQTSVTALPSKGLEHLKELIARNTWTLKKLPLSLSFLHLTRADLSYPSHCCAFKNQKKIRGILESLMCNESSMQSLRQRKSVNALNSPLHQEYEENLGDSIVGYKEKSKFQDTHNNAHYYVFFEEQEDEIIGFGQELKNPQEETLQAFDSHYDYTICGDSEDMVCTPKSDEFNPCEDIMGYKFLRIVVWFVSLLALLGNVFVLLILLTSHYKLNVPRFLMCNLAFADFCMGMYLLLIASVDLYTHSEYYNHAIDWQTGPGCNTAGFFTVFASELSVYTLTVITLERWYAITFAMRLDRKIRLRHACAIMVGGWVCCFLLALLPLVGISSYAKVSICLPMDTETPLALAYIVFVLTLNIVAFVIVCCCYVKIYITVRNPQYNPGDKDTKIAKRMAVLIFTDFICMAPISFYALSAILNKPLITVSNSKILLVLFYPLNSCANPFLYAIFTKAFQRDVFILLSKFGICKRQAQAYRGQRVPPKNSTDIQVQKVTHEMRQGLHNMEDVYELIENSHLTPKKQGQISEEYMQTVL

For the compound `CCc1oc2ccccc2c1C(=O)c1cc(Br)c(O)c(Br)c1`, the Potency entry in assay [1], in [2], in assay [3], in [4], in [5] and in assay [6] was “inactive” throughout. The Potency result in assay [7], in assay [8], in assay [9] and in assay [10] was “inactive” in each case.

With `CCCCCCCCCCCC[N+](C)(C)CCCCCCCCCCCC`, the Potency in assay [1] was 27.3 µM (active); in assay [2], 24.3 µM (active); in assay [3], 27.3 µM (active); in assay [5] it was 27.3 µM (active); in assay [6], 24.3 µM (active); in assay [12], 21.9 µM (active). Further, the Potency was 28.4 µM (active) in [13]; 13.7 µM (active) in assay [14]; 7.76 µM (active) in assay [7]; 6.92 µM (active) in [9]; 17.4 µM (active) in [10]; 11 µM (active) in [16]. For the same compound, the Potency entry in assay [4], in assay [11] and in [8] was “inactive” throughout. The activity change, positive = activation in assay [15] was -72.6%.

`Cc1ccc(O)c(C(C)(C)C)c1`: the Potency result in assay [1], in assay [2], in assay [3], in [4], in assay [5] and in [6] was “inactive” in each case. The Potency result in [12], in assay [17], in assay [18], in assay [7], in [19] and in assay [8] was “inactive” throughout. Also, the Potency result in assay [9] and in [16] was “inactive” in each case. Besides, the Potency in assay [13] was 89.6 µM (active); in assay [10], 43.6 µM (active).

Consider `Clc1ccc2n[nH]nc2c1`, for which the Potency result in [1], in assay [2], in assay [3], in assay [4], in assay [5] and in [12] was “inactive” in each case. Also, the Potency entry in assay [17], in [13], in assay [7], in assay [19], in assay [8] and in assay [9] was “inactive” in each case. For the same compound, the Potency result in assay [10] and in assay [16] was “inactive” in each case.

Take `CCCCCCCCCCCCCC[P+](CCCC)(CCCC)CCCC` (tested in a mixture with another compound): the Potency is 19.4 µM (active) in assay [1]; 19.4 µM (active) in assay [2]; 17.3 µM (active) in assay [3]; 17.3 µM (active) in assay [5]; 15.6 µM (active) in assay [12]; 3.6 µM (active) in assay [13]. The Potency in assay [7] is 19.6 µM (active); in assay [19], 0.553 µM (active); in assay [9], 19.6 µM (active); in [10] it was 15.6 µM (active); in assay [16], 8.76 µM (active). Further, the Potency result in assay [4] and in [8] was “inactive” throughout.

Take `CCCN(CCC)C(=O)C(CCC(=O)OCCCN1CCN(CCOC(=O)Cc2c(C)n(C(=O)c3ccc(Cl)cc3)c3ccc(OC)cc23)CC1)NC(=O)c1ccccc1` (stereo not given): the Potency is 23.7 µM (active) in assay [1]; 26.6 µM (active) in assay [2]; 29.8 µM (active) in assay [20]; 19 µM (active) in assay [12]; 29.8 µM (active) in [14]; 21.3 µM (active) in assay [16]. Besides, the Potency entry in assay [3], in assay [4], in [11], in assay [6], in assay [17] and in assay [13] was “inactive” throughout. The Potency result in assay [8], in assay [9] and in assay [10] was “inactive” throughout. For the same compound, the activity change, positive = activation in assay [15] was -47.5% [at 42.5 µM].

Consider `CCCCCCCC(=O)[O-].CCCCCCCC(=O)[O-].[Zn+2]`, for which the Potency result in assay [1], in [2], in [3], in assay [4], in [5] and in assay [12] was “inactive” each time. Moreover, the Potency entry in assay [17], in assay [18], in assay [13], in assay [7], in assay [19] and in [8] was “inactive” in each case. The Potency entry in assay [9], in assay [10] and in assay [16] was “inactive” each time.

The values above are taken from PubChem BioAssay (Tox21).
